Experimental data from PubChem BioAssay AID1159580 (chemical genetic matrix, 2015).
Where “and” joins values, the source holds several entries; their conditions need not be identical. Equal values may be shown once. Hit rate of the full screen: of about 5,500 compounds, about 2,000 (36%) were called active. About 18% were inconclusive and are not listed. Cut-off read from the data, not from the text of the source: active = normalized growth mostly below about 0.91 (no sharp cut-off); inconclusive = no clear call, values can overlap the other calls; inactive = mostly above about 0.92. This is one part of the list.

Test: chemical genetic growth profiling, strain panel (AID 1159580);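 note: tested at 20 µM; growth read once vehicle control cultures reached saturation at 30 °C; 1 = growth at the plate median or of vehicle wells; lower values mean less growth of the strain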
Details: S. cerevisiae deletion strains, growth OD

Measured: normalized growth

CCN(CC)CCNC(=O)c1cc(Br)c(N)cc1OC
inactive: locus YAL021C, strain ccr4, active compounds read low 0.984 | locus YAL026C, strain drs2, active compounds read low 0.997 | locus YAL030W, strain snc1, active compounds read low 0.997 | locus YBL061C, strain skt5, active compounds read low 0.992 | locus YBR009C, strain hhf1, active compounds read low 1.02 | locus YBR021W, strain FUR4, active compounds read low 1.03 | locus YBR023C, strain chs3, active compounds read low 0.992 | locus YBR171W, strain sec66, active compounds read low 0.983 | locus YBR229C, strain ROT2, active compounds read low 0.957 | locus YBR231C, strain swc5, active compounds read low 0.981 | locus YBR279W, strain paf1, active compounds read low 0.991 | locus YCL011C, strain gbp2, active compounds read low 0.978 | locus YCL016C, strain dcc1, active compounds read low 0.992 | locus YCL029C, strain bik1, active compounds read low 0.989 | locus YCL061C, strain MRC1, active compounds read low 0.984 | locus YCL069W, strain vba3, active compounds read low 0.987 | locus YCR088W, strain abp1, active compounds read low 0.981 | locus YDL005C, strain med2, active compounds read low 0.989 | locus YDL035C, strain GPR1, active compounds read low 0.986 | locus YDL040C, strain nat1, active compounds read low 1 | locus YDL074C, strain BRE1, active compounds read low 0.947 | locus YDL101C, strain DUN1, active compounds read low 0.976 | locus YDL134C, strain PPH21, active compounds read low 1.01 | locus YDL185W, strain tfp1, active compounds read low 0.983 | locus YDL192W, strain arf1, active compounds read low 0.983 | locus YDR001C, strain nth1, active compounds read low 0.979 | locus YDR069C, strain doa4, active compounds read low 1.01 | locus YDR101C, strain arx1, active compounds read low 0.979 | locus YDR137W, strain rgp1, active compounds read low 1.04 | locus YDR159W, strain sac3, active compounds read low 1 | locus YDR162C, strain NBP2, active compounds read low 1 | locus YDR195W, strain ref2 0.967 | locus YDR297W, strain sur2, active compounds read low 0.976 | locus YDR318W, strain mcm21, active compounds read low 1 | locus YDR334W, strain swr1, active compounds read low 0.954 | locus YDR335W, strain msn5, active compounds read low 0.987 | locus YDR388W, active compounds read low 0.989 | locus YDR392W, strain spt3, active compounds read low 0.932 | locus YDR502C, strain sam2, active compounds read low 0.983 | locus YEL003W, strain gim4, active compounds read low 0.979 | locus YEL037C, strain rad23, active compounds read low 0.985 | locus YEL061C, strain CIN8 (second series), active compounds read low 0.982 | locus YEL061C, strain CIN8, active compounds read low 0.978 | locus YER015W, strain faa2, active compounds read low 0.986 | locus YER016W, strain bim1, active compounds read low 0.997 | locus YER110C, active compounds read low 0.978 | locus YER111C, strain swi4, active compounds read low 1.01 | locus YER155C, strain BEM2 (second series), active compounds read low 1 | locus YER155C, strain BEM2, active compounds read low 1 | locus YER167W, strain BCK2, active compounds read low 1.01 | locus YFR010W, strain ubp6, active compounds read low 0.984 | locus YGL078C, strain dbp3, active compounds read low 0.974 | locus YGL086W, strain mad1, active compounds read low 0.98 | locus YGL167C, strain pmr1, active compounds read low 0.98 | locus YGL173C, strain kem1, active compounds read low 0.991 | locus YGL227W, strain vid30, active compounds read low 0.995 | locus YGL240W, strain doc1, active compounds read low 0.993 | locus YGL248W, strain PDE1, active compounds read low 0.971 | locus YGL253W, strain hxk2, active compounds read low 0.982 | locus YGR078C, strain PAC10, active compounds read low 0.975 | locus YGR135W, strain pre9, active compounds read low 1.04 | locus YGR252W, strain gcn5, active compounds read low 1.02 | locus YHR013C, strain ard1, active compounds read low 0.972 | locus YHR027C, strain rpn1, active compounds read low 0.976 | locus YHR030C, strain SLT2, active compounds read low 0.997 and 0.978 | locus YHR079C, strain IRE1 (second series), active compounds read low 0.989 | locus YHR079C, strain IRE1, active compounds read low 1 | locus YHR094C, strain hxt1, active compounds read low 0.985 | locus YHR129C, strain ARP1, active compounds read low 1 | locus YHR142W, strain chs7, active compounds read low 0.97 | locus YHR200W, strain rpn10, active compounds read low 0.994 | locus YIL066C, strain RNR3, active compounds read low 0.965 | locus YIL073C, strain SPO22, active compounds read low 1.04 | locus YIL125W, strain kgd1, active compounds read low 0.985 | locus YIR030C, strain dcg1, active compounds read low 0.986 | locus YJL092W, strain hpr5, active compounds read low 0.973 | locus YJL095W, strain BCK1 (second series), active compounds read low 0.99 | locus YJL095W, strain BCK1, active compounds read low 0.962 and 0.993 | locus YJL115W, strain asf1, active compounds read low 0.966 | locus YJL129C, strain trk1, active compounds read low 0.99 | locus YJL134W, strain LCB3, active compounds read low 0.994 | locus YJL154C, strain vps35, active compounds read low 0.986 | locus YJL164C, strain tpk1, active compounds read low 1.01 | locus YJL166W, strain qcr8, active compounds read low 0.998 | locus YJL168C, strain set2, active compounds read low 0.987 | locus YJL187C, strain SWE1 (second series), active compounds read low 0.944 | locus YJL187C, strain SWE1, active compounds read low 0.993
